From PubChem BioAssay
Most compounds without a hit are left out; they make up all but 3.1% or so of the library.
PLK1 PBD block: qHTS for Inhibitors of PLK1-PDB (polo-like kinase 1 - polo-box domain): Primary Screen; Potency, µM, for the others: max response, negative = inhibition, usual class: inhibitors; 2.8% of 360,000 active; Plk1 PBD binding of FITC phosphopeptide, fluorescence polarization; further: potency means the concentration at half of the fitted maximal effect; series mostly up to about 57 µM; on the % scale 0 is the no-effect control and ±100 the full control effect; nearly all actives have a fitted effect of over 65% in size
TSHR antag: Antagonists of the Thyroid Stimulating Hormone Receptor: HTS campaign; activity change, negative = inhibition, % at 11.5 µM; 0.2% of 330,000 active; Thyrotropin receptor (Homo sapiens), P16473; TSHR-expressing cells, TSH-stimulated cAMP HTRF, 2 h; hits give low values; AID 504810, 2011;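 active means activity change below a set negative limit, meaning inhibition stronger than a set level, cut at about -70% in these data; inconclusive means activity change between two set negative limits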; further: on the % scale 0 is the no-effect control and ±100 the full control effect
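Competitive HTRF cAMP read-out (cryptate anti-cAMP antibody, cAMP-d2; 30 min, room temperature) in freshly harvested TSHR cells. Compounds added before TSH at EC80 (4nM final), followed by 2 hours' incubation at 37 deg C.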
VDR inh: Inhibitors of the vitamin D receptor (VDR): qHTS. VDR-SRC2-3 peptide fluorescence polarization, 2 h. Potency, µM, for inactives: max response, negative = inhibition, usual class: inhibitors. 0.93% of 400,000 active; further: potency means the concentration at half of the fitted maximal effect; on the % scale 0 is the no-effect control and ±100 the full control effect
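After 23 nl compound addition and a short centrifugation, plates sat for 2 hours at ambient temperature; polarization of fluorescence then indicated loss of VDR binding to peptide SRC2-3.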
TSG101-PTAP inh: qHTS Assay for Iinhibitors of HIV-1 Budding by Blocking the Interaction of PTAP/TSG101. Tumor susceptibility gene 101 protein (Homo sapiens), Q99816. Fluorescence polarization, FITC-PTAP peptide / Tsg101 binding. Potency, µM (series often up to 115 µM), for the others: at the highest dose activity change, negative = inhibition, actives largely listed as inhibitors. 340,000 tested, under 10 active. AID 493005, 2010; active means well fitted inhibition curve with a large enough effect in the main read-out, with a control signal flat, not every such curve was filed as active; inconclusive means small, poorly fitted or top-dose-only effect, or effect the other way, or a change in a side signal; inactive means no such curve, though single readings can be large or run the other way; further: potency means the concentration at half of the fitted maximal effect; % of control where 0% means no effect
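Fluorescence anisotropy tracks displacement of a FITC-tagged PTAP peptide (50 nM) from the Tsg101 binding domain (10 uM), following a 20 min room-temperature incubation at pH 7.5.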
uPA generation: qHTS for Inhibitors of Cell Surface uPA Generation; cell surface uPA generation assay, qHTS; Potency, µM (series often up to 38.3 µM), for the others: at the top dose activity change, negative = inhibition, most hits filed as inhibitors; 0.31% of 330,000 active; active means well fitted inhibition curve with a large enough effect; inconclusive means small, poorly fitted or top-dose-only effect; inactive means no such curve, though single readings can be large or run the other way; tested in mouse RAW 264.7 cells; further: potency means the concentration at half of the fitted maximal effect; on the % scale 0 is the no-effect control and ±100 the full control effect; nearly all actives have a fitted effect of over 55% in size
The depositor's hits bear a star; u = inconclusive; x = no result given. Unless noted, the call rests on the fitted dose curve; in most records, active means well fitted curve in the direction sought with a large enough effect; inconclusive means small, poorly fitted or top-dose-only effect, or another doubt; inactive means no such curve, though single readings can be large; an effect the other way counts as inactive or inconclusive.

SMILES	PLK1 PBD block	TSHR antag	VDR inh	TSG101-PTAP inh	uPA generation
CC(=O)N1c2ccc(S(=O)(=O)NCC3CCC(C(=O)N4CCCC(C)C4)CC3)cc2CC1C (stereo not drawn)	21µM*	-9	u	0%	-11%
Cc1ccc(C(=O)CNc2cc(C)ccc2C)cc1	-6%	-4	u	0%	-1%
COc1ccc(OCCCC(=O)Nc2nc(-c3ccccn3)cs2)cc1	27µM*	10	-8%	0%	3%
COc1cc(C(=S)N2CCCC2)ccc1O	27µM*	18	u	-4%	10%
CSCC[C@H](NC(=O)N1CCn2c1nc1ccccc12)C(=O)NCc1ccco1	27µM*	0	-16%	-1%	-17%
Cc1cc(C)cc(Nc2cc(=O)n(C3CCCCC3)c(=O)[nH]2)c1	0%	-5	1%	-1%	4%
COc1ccc(CCNS(=O)(=O)c2cccc([N+](=O)[O-])c2)cc1OC	-15%	-4	-28%	-2%	-7%
O=C1N=C(N2CCOCC2)S/C1=C/c1ccc(-c2ccccc2Cl)o1	-22%	-7	-14%	-9%	8%
CCn1c(C)nc2cc(C(=O)N/N=C/c3cccc(OC)c3O)ccc21	0%	-4	4%	0%	-12%
Cc1ccc(C(=O)Oc2oc(-c3ccccc3)nc2C=Nc2ccc(N(C)C)cc2)cc1	72%	24	-21%	u	0%
NC(CS)C(=O)O (stereo not drawn)	x	x	45µM*	x	x
CC(C)c1ccc(Nc2cc(C(=O)NC3CCCCC3)c3ccccc3n2)cc1	x	x	6%	x	x
COc1ccc(-c2nc(CCNC(=O)c3cccs3)cs2)cc1OC	x	x	0%	x	x
CCCCCC(=O)N(O)C1CC(=O)N(c2ccccc2)C1=O (stereo not drawn)	u	2	20µM*	0%	-17%
CC(/C=C/c1ccccc1F)=N\NC(=O)c1ccc(Cl)cc1	5.3µM*	20	u	-9%	-1%
Cc1ccc(Oc2cc(NC(=O)CCCn3nc([N+](=O)[O-])cc3C)cc([N+](=O)[O-])c2)cc1	2%	-70*	-8%	-2%	13%
CC(=O)N1CCC2(CC1)OC(=O)C(C)=C2C(=O)Nc1ccccc1C(F)(F)F	x	x	-4%	x	x
O=C(Nc1cccc(F)c1)C1CC(=O)N(c2ccc(Cl)cc2)C1 (stereo not drawn)	u	-1	9%	-8%	2%
O=C(NCCS(=O)(=O)N1CCN(c2ccccc2)CC1)C(c1ccccc1)c1ccccc1	x	x	13%	x	x
Cc1cccc(CNC(=O)CCCN2C(=O)COc3ccc(C)cc32)c1	x	x	-4%	x	x
CCN(CC)C(=O)CSc1nc2c(sc(=S)n2-c2ccccc2)c(=O)n1-c1ccc(OC)cc1OC	3µM*	-9	25µM*	-9%	-2%
COc1cc(/C=C2\C(C)=C(C#N)c3nc(N)c(C#N)c(C)c32)ccc1OCC(=O)O	27µM*	-9	-19%	-4%	-2%
Cc1nn(CCC(N)=S)c2nc(-c3cccs3)cc(C(F)(F)F)c12	11µM*	6	u	-3%	-23%
S=C(c1cn(Cc2ccc(Br)cc2)c2ccccc12)N1CCOCC1	30µM*	-7	u	-7%	-10%
COc1ccc(C(=O)C(CN2CCCC2)c2ccccc2)cc1 (stereo not drawn)	-10%	3	u	-2%	-10%
COc1ccc(OC)c(/C=C2\N=C(c3ccccc3)OC2=O)c1	12µM*	2	-1%	u	3%
CN1CSC2=C(C#N)C(c3cccc(OCc4ccccc4)c3)CC(=O)N2C1 (stereo not drawn)	17µM*	2	45µM*	1%	u
